# Bioassay records as filed in PubChem BioAssay.
# Hits are enriched below; roughly 19% of the tested compounds scored in any of these assays.
# TDP1 cell CPT: qHTS for Inhibitors of human tyrosyl-DNA phosphodiesterase 1 (TDP1): qHTS in cells in presence of CPT; chicken DT40 Tdp1-/-;hTDP1 cells + 20 nM CPT, ATP luminescence, 48 h; Potency, µM (series often up to 46.2 µM), without a hit: top-dose activity change, negative = growth inhibition, most hits filed as inhibitors; actives 12% (n = 420,000); AID 686979, 2013; also: potency is read from the fitted curve at half-maximal effect; nearly all actives have a fitted effect of over 55% in size
#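 Cell growth measured by CellTiter-Glo luminescence after a minimum 48 h, 37 C compound exposure with 20 nM CPT in Tdp1-knockout DT40 cells stably expressing hTDP1, seeded 400/well; qHTS titration format.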
# DT40 TDP1 no CPT: qHTS for Inhibitors of human tyrosyl-DNA phosphodiesterase 1 (TDP1): qHTS in cells in absence of CPT; Potency, µM (highest dose often 46.2 µM), inactives show at the highest dose activity change, negative = growth inhibition, most hits filed as inhibitors; DT40 Tdp1-/- hTDP1 cells, no CPT, ATP luminescence, 48 h; actives 15% (n = 420,000); also: potency is read from the fitted curve at half-maximal effect; nearly all actives have a fitted effect of over 55% in size
#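 Compound effects on proliferation are scored in DT40 Tdp1-/-;hTDP1 cells in the absence of CPT. ATP levels (CellTiter-Glo luminescence) are recorded after a ≥48 hr, 37 °C incubation.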
# HT1080NT lethal: qHTS for induction of synthetic lethality in tumor cells producing 2HG: qHTS for the HT-1080-NT fibrosarcoma cell line. AID 686970, 2013. HT-1080-NT fibrosarcoma viability, CellTiter-Glo ATP luminescence, 48 h. Potency, µM (titrated, usually from 46.1 µM), for the others: at the top dose activity, negative = less viability, hits mostly cytotoxic. actives 1.6% (n = 360,000);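 also: NT is the 2HG producing partner of a matched IDH1 knockdown line; potency is read from the fitted curve at half-maximal effect; 0% = DMSO-treated cells and -100% = media-only wells without cells; nearly all actives have a fitted effect of over 55% in size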
#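 Viability of the 2HG-overproducing fibrosarcoma line after 48 hours of compound exposure at 37 degrees C was determined by luminescence with CellTiter-Glo, and concentration-effect curves were then fitted and categorized.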
# HT1080 IDH1KD tx: qHTS for induction of synthetic lethality in tumor cells producing 2HG: qHTS for the HT-1080-IDH1KD cell line. HT-1080 IDH1 knockdown viability, ATP luminescence, 48 h. Potency, µM (highest dose often 46.1 µM), without a hit: top-dose activity, negative = toxicity, hits mostly cytotoxic. actives 2% (n = 360,000). AID 686971, 2013;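 also: potency is read from the fitted curve at half-maximal effect; 0% = DMSO wells and -100% = cell-free medium wells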
#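 After a 2 h attachment period, IDH1KD HT-1080 cells took pin-transferred compound for 48 h at 37 °C; ATP-based luminescence after 10 min room-temperature reagent incubation reported viability.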
# IL1B secr inh: qHTS for Inhibitors of Inflammasome Signaling: IL-1-beta AlphaLISA Primary Screen. THP-1 LPS/ATP IL-1B secretion, AlphaLISA, 16 h; hits give low values. AID 743279, 2014. actives 4.7% (n = 360,000). activity change, % at 57.5 µM; in the data active = activity change below about -50%; inconclusive = mostly about -30% to -49%
#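 Secreted IL-1B measured by AlphaLISA bead assay after 16 h compound exposure of THP-1 cells; compounds (final up to 57.5 uM) added 1 h before LPS (250 ng/mL) and ATP (1.25 mM) stimulation; lower signal means less secretion.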
# * = called active by the depositor; ? = inconclusive; · = no result given; [ ] = another dose, or the depositor's remark. Unless noted, calls follow the shape of the dose curve; as a rule, active = well fitted curve in the direction sought with a large enough effect; inconclusive = small, poorly fitted or top-dose-only effect, or another doubt; inactive = no such curve, though single readings can be large; an effect the other way counts as inactive or inconclusive. Unless noted, % is scaled to controls: 0 for no effect and ±100 for the full control effect.
SMILES,TDP1 cell CPT,DT40 TDP1 no CPT,HT1080NT lethal,HT1080 IDH1KD tx,IL1B secr inh
O=C(C1=C[C@@H](c2coc3ccccc3c2=O)C[C@@H](OCc2ccc(CO)cc2)O1)N1CCCCCCC1,12µM*,?,10%,7%,-19
CC1(C)CC(=O)C(CS(=O)(=O)c2ccccc2)=C(Cl)C1,5.2µM*,2.9µM*,-1%,3%,-19
CCCc1cc(=O)oc2cc(OCC(=O)NCCCn3ccnc3)c(Cl)cc12,-26%,-28%,5%,16%,?
O=C(c1ccc(Cl)cc1)c1cc([N+](=O)[O-])ccc1N1CCOCC1,0.73µM*,0.82µM*,1.5µM*,1.2µM*,45
C#Cc1ccc([C@H]2C=C(C(=O)O)O[C@@H](OCCCCO)C2)cc1,-15%,-5%,-2%,2%,0
Nc1ccccc1Nc1cccc(C(F)(F)F)c1,9%,?,-14%,-27%,-157*
Cc1cc(C(=O)CCl)c(C)n1Cc1ccco1,2.6µM*,2.6µM*,?,?,-97*
NS(=O)(=O)c1ccc(CCNC(=O)c2nc(SCc3ccccc3F)ncc2Cl)cc1,5%,?,·,·,·
O=c1oc2cc(OCc3ccc(C(F)(F)F)cc3)ccc2cc1-c1ccccn1,-19%,-24%,29%,22%,-4
Cc1cc(N/N=C/c2ccc(O)cc2O)nc(N2CCOCC2)n1,-3%,-28%,11%,5%,-6
COc1cc(SC)ccc1C(=O)N1CCCCCC1,?,-29%,-6%,-2%,-2
OC(c1ccc(F)c(F)c1)c1nc(-c2ccccc2)cs1 (centres undefined),?,?,-10%,-13%,-2
CN(C(=O)c1c[nH]c2ccc(S(=O)(=O)Nc3cccc(C(F)(F)F)c3)cc2c1=O)C1CCCCC1,-23%,-12%,·,·,·
Nc1nc(Nc2cccc(Cl)c2)sc1C(=O)c1ccc(F)cc1,18µM*,23µM*,·,·,·
O=C(/C=C/c1cccnc1)c1ccc(NC(=O)c2cccc(Br)c2)cc1,7.1µM*,3.2µM*,-13%,-15%,-25
CS(=O)(=O)N1CCC2(CC1)CN(c1ccccn1)C2,6%,-15%,·,·,·
Cc1ccc2c(c1)Oc1ccc(NC(=O)CCl)cc1C(=O)N2,2.6µM*,2.3µM*,3.7µM*,2.9µM*,-100*
Cc1noc(COc2ccccc2OCC(N)=O)n1,1%,-21%,8%,20%,·
Cc1ccc(NC(=O)CSc2ccc(-c3ccccn3)nn2)cc1F,16µM*,12µM*,-5%,-28%,108
COC(=O)c1cc(C(=O)N2CCN(c3ncccn3)CC2)cc([N+](=O)[O-])c1,-19%,-7%,0%,0%,6
Cc1ccc2oc(=O)c3cc(C(=O)Nc4ccc(F)cc4F)sc3c2c1,?,26µM*,·,·,·
Cc1cc([N+](=O)[O-])ccc1NC(=O)Nc1ccccc1F,?,?,-1%,-13%,-99*
CCc1ccc2[nH]c(O)c(N=Nc3nc(-c4ccccc4)cs3)c2c1,?,?,?,?,-17
COc1ccc(S(=O)(=O)N2CCN(C(=O)c3cc(-c4ccc(Br)cc4)n[nH]3)CC2)cc1OC,9.2µM*,7.3µM*,?,?,·
CN(C)c1ccc(-n2cccc2)cc1,16%,-14%,7%,12%,0
SMILES,TDP1 cell CPT,DT40 TDP1 no CPT,HT1080NT lethal,HT1080 IDH1KD tx,IL1B secr inh
Cc1ccc(N(CC(O)Cn2c3ccccc3c3ccccc32)S(C)(=O)=O)c(C)c1 (centres undefined),?,?,18µM*,?,-72*
Cc1ccc(Nc2nc(N)nc(CC#N)n2)cc1,0%,15%,13µM*,7.1µM*,-9
Cc1nn(C)c2c1c(-c1ccccc1)cc(=O)n2CC(=O)NC(C)C,-16%,-2%,·,·,·
Cc1ccc(Nc2c3c(nc4ccccc24)CCC3)cc1F,21µM*,16µM*,·,·,·
OCCCNc1ncnc2c1ncn2[C@H]1CN(Cc2ccc(-c3ccccc3)cc2)C[C@@H](CO)O1,15µM*,21µM*,-17%,-20%,63
CC1(C(=O)NS(=O)(=O)c2ccccc2)CCN1C(=O)CC1CCCC1 (centres undefined),-11%,-7%,2%,?,-10
Nc1ncnc2c1ncn2[C@@H]1O[C@H](CNC(=O)[C@@H](N)Cc2ccc(C(F)(F)F)cc2)[C@@H](O)[C@H]1O,8%,-3%,-1%,-3%,19
CCc1ccccc1NC(=O)COc1ccc2c(=O)c(Oc3cc(C)ccc3C)coc2c1,18µM*,23µM*,-3%,-10%,5
COc1ccccc1-c1ccc2c(c1)C(C)(Cc1ccccc1C#N)C(=O)N2 (centres undefined),21µM*,?,-27%,-17%,-28
CN(Cc1ccccc1NS(=O)(=O)c1ccc(Cl)cc1)C1CCCCC1,?,-29%,5%,-3%,10
COc1cc(NC(=O)CC(C)S(=O)(=O)c2ccc3c(c2)NC(=O)CO3)cc(OC)c1OC (centres undefined),-2%,28%,11%,16%,0
COc1cc(/C=C2/C(=O)NN(c3cccc(F)c3)C2=O)ccc1OC(=O)c1ccco1,?,16µM*,-6%,1%,-8
O=C(CS(=O)(=O)c1cccc2nsnc12)N1CCN(c2cccc(C(F)(F)F)c2)CC1,8.2µM*,21µM*,·,·,·
CCOC(=O)N(C)c1c(CC)nc2c(OCc3ccc(F)c(F)c3)cccn12,?,21µM*,2%,-1%,-7
CC(C)(C)c1ccc(S(=O)(=O)NNC(=O)c2cc3ccccc3[nH]2)cc1,?,?,21µM*,21µM*,5
Cc1ccc(Nc2nc3nonc3[nH]c2=O)cc1C,?,?,?,?,7
COc1cccc(CNC(=O)Cn2c(=O)ccc3cc(S(=O)(=O)N4CCCC4)ccc32)c1,-22%,-23%,·,·,·
